Measurements as given in PubChem BioAssay (NCI).
The panel holds about 79,000 compounds, 15% with a hit somewhere; the sample as a whole holds those more often. Unmarked numbers belong to inactive results. The source made the active and inactive calls. No stated cut-off is given here; in the data, active means growth inhibition above about 70%; inactive means the rest.

Legend:
[1] = NCI Yeast Anticancer Drug Screen. Data for the rad50 strain (AID 155);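 further: 0% = growth of vehicle-only cultures of the same strain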; conditions: S. cerevisiae rad50 strain growth inhibition; at 50.0 µM; stronger effect = higher value
Procedure, shortened: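 DNA repair mutant yeast, compound exposure, growth read-out; inhibition is taken relative to vehicle.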

[2] = NCI Yeast Anticancer Drug Screen. Data for the mec2-1 strain (AID 157); conditions: S. cerevisiae mec2-1 strain, at 50.0 µM, stronger effect = higher value
Procedure, shortened: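 Compounds were applied to mec2-1 yeast cells. Their growth was then compared with that of vehicle-treated cultures to give growth inhibition.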

[3] = NCI Yeast Anticancer Drug Screen. Data for the sgs1 mgt1 strain (AID 161);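 further: 0% = growth of cultures given vehicle only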; conditions: S. cerevisiae sgs1 mgt1 strain, at 50.0 µM, stronger effect = higher value
Procedure, shortened: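 Percent growth inhibition was derived by comparing compound-exposed mutant yeast with vehicle-exposed cultures. The strain carries alterations in DNA damage repair.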

[4] = NCI Yeast Anticancer Drug Screen. Data for the cln2 rad14 strain (AID 165);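 further: 0% = growth equal to vehicle treated cultures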; conditions: S. cerevisiae cln2 rad14 strain, at 50.0 µM, stronger effect = higher value
Procedure, shortened: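 Strain: cln2 rad14 yeast, altered in cell cycle control and DNA damage repair. Read-out: growth inhibition vs vehicle.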

[5] = NCI Yeast Anticancer Drug Screen. Data for the bub3 strain (AID 167); conditions: S. cerevisiae bub3 mutant strain, at 50.0 µM, stronger effect = higher value
Procedure, shortened: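 In this screen, a yeast mutant lacking normal mitotic checkpoint function is challenged with compound. Relative growth versus vehicle gives the inhibition value.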

[6] = NCI Yeast Anticancer Drug Screen. Data for the mlh1 rad18 strain (AID 175); conditions: S. cerevisiae mlh1 rad18 strain growth inhibition; at 50.0 µM; stronger effect = higher value
Procedure, shortened: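 A repair-deficient yeast strain is exposed to test compound, and growth is scored relative to vehicle-treated controls.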

| Structure (SMILES) | growth inhibition [1] | growth inhibition [2] [%] | growth inhibition [3] | growth inhibition [4] [%] | growth inhibition [5] [%] | growth inhibition [6] |
| --- | --- | --- | --- | --- | --- | --- |
| N#Cc1c(-c2ccccc2)cc(-c2cccs2)c(C#N)c1N | 4.35% | 4 | 7.85% | -35.3 | 12.8 | 21.1% |
| NC(CCC(N)C(=O)c1ccccc1)C(=O)c1ccccc1 (stereo not given) | -12.2% | -7.75 | 4.35% | 6.8 | -8.8 | 11.7% |
| COc1ccn(C2OCCC(OC(C)=O)C2O)c(=O)n1 (stereo not given) | -19.8% | -24.1 | 6.25% | -22.9 | 0.4 | 11.7% |
| O=[N+]([O-])c1ccc(-c2csc(Nc3ccccn3)n2)o1 | 81.1% (active) | 38.3 | 84.7% (active) | 31.4 | 40.8 | 92.5% (active) |
| O=NN(CCCl)C(=O)NCc1ccc[n+]([O-])c1 | 19.7% | 8.6 | -2% | 4.25 | 2.2 | 8.2% |
| FC1(F)SC2c3ccccc3CC2C1(F)F (stereo not given) | 20.4% | 6.15 | 7.75% | -47.2 | 8.35 | 9.95% |
| [N-]=[N+]=C1C(=O)NC(=O)N2C3OC(CO[C@@H]12)C(O)C3O (stereo not given in full) | -24.2% | -1.65 | -16.2% | 32.2 | -8.2 | -39% |
| NC(=S)N=Nc1c(O)[nH]c2c(Cl)cc(Cl)cc12 | 6.7% | -14.2 | 28.6% | 7.15 | 13.8 | -8.95% |
| N#Cc1ccc(OCCCCCOc2ccc(C#N)cc2)cc1 | -11.2% | -0.65 | -1.15% | -43.1 | -2.6 | -5.8% |
| O=C(O)C1CC(Cl)C(O)C(Cl)C1 (stereo not given) | -6.9% | 8.4 | 8.95% | -56.3 | -6.65 | 9% |
| O=C1NC(c2ccco2)N2C(=O)NC(c3ccco3)N12 (stereo not given) | 15.2% | 21.5 | 24.5% | 12.6 | 18.6 | 16.7% |
| C[N+](C)(Cn1nc(Cl)c2ccc([N+](=O)[O-])cc21)Cn1nc(Cl)c2ccc([N+](=O)[O-])cc21 | 43.6% | -5 | 18.8% | 28.1 | -0.25 | 27.9% |
| Nn1nc2ccccc2n1 | -0.15% | 0.2 | -11.1% | 1.6 | 0.75 | 1.45% |
| CCCCCCCCCCP(=O)(O)CCCCCCCCCC | 8.3% | -3.8 | 9.9% | -144 | 21.7 | -16.3% |
| Oc1cc2cc(-c3ccccc3)[nH]c2c2ccccc12 | -11.1% | -5.25 | -1.3% | 18.8 | -2.1 | 1.3% |
| Cc1ccc(S(=O)(=O)CCOC(=O)Nc2ccccc2)cc1 | 2.5% | 12.6 | 1.7% | -12.4 | -14.6 | 11.5% |
| CCCCCCC/C=C\C=O | 7.2% | 16.9 | 7.95% | -1.25 | 1 | 3.7% |
| CCN1CC(O)Cc2ccccc21 (stereo not given) | -3.55% | 8.55 | 11.2% | 1.4 | -8.35 | -3.5% |
| C=C(C)CC1CC(=O)OC1=O (stereo not given) | 26% | -16.4 | 13.6% | -21.9 | -9.8 | 4.35% |
| CCCCc1c(OC)cc(O)c2c1C(=O)c1[nH]c(C(=O)O)c(O)c(=O)c1C2=O | -16.6% | -19.3 | -13.9% | -11.7 | -10.9 | -5.75% |
